CYP2C19 inh – inhibitors of human CYP2C19 | 21% of 96,000 active | CYP2C19 Supersomes, luciferin-H EGE luminescence, 30 min | AID 778 | inhibition, % at 5 µM | P33261;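 active = CYP2C19 inhibition above a set limit at 5 µM in the primary screen, cut at about 50% in these data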;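 note: plate controls were negative control wells for no effect and 2.5 mM tranylcypromine positive control for full effect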
CYP2C19 activ – cytochrome P450 2C19 (human) activation; recombinant CYP2C19, luciferin-H EGE luminescence; hits give high values; 0 = fully inhibited enzyme, 1 = untreated enzyme; activation factor at 5 µM; P33261; 96,000 tested, under 10 active;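 active = activation factor of at least 2 at 5 µM in the primary screen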;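 note: 0 = wells with 2.5 mM tranylcypromine and 1 = vehicle-only wells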
cytoskel mod – modifiers of cytoskeleton assembly. HUVEC TNFa F-actin phalloidin imaging, high content. inhibition, % at 2 µM. 0.18% of 91,000 active;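 active = inhibition above the batch mean plus 3 SD and confirmed as a hit by visual image inspection, cut at about 30% in these data, passing the limit was not always enough; inconclusive = above the inhibition threshold but rejected on visual inspection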
CYP2C9 inhib – inhibitors of human CYP2C9; AID 777; 20% of 96,000 active; inhibition, % at 5 µM; CYP2C9 Supersomes, luciferin-H conversion, luminescence;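 active = blocking of liver enzyme CYP2C9 beyond about 50% at 5 µM, limit read from the data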
Target sequence (P11712 whole entry, looked up): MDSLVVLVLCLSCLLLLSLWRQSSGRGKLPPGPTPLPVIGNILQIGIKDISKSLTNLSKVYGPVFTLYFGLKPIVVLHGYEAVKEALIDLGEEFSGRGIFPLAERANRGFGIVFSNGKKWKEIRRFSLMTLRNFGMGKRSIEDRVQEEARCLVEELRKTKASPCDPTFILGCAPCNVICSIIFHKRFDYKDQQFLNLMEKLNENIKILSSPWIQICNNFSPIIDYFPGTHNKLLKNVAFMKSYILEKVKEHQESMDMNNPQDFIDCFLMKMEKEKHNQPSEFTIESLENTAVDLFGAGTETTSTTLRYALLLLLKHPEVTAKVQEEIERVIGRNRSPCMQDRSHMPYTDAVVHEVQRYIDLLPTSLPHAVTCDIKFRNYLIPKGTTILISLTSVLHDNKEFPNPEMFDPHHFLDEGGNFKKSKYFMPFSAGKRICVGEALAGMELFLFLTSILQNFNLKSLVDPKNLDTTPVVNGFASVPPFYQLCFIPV
CYP2C9 act – CYP2C9 (human) activation; P11712; recombinant CYP2C9, luciferin-H conversion, luminescence; hits give high values; factor 1 = untreated enzyme, 0 = blocked; activation factor at 5 µM; 1.4% of 96,000 active; AID 1024;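 active = activation factor of 2 or more for CYP2C9 at a 5 µM dose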;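 note: 0 = sulfaphenazole-blocked wells and 1 = vehicle-only wells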
E-sel TNF inh – TNF alpha driven E-selectin expression inhibition; HUVEC TNFa-induced E-selectin immunofluorescence, high content; inhibition, % at 2 µM; 0.71% of 120,000 active; AID 1246;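 active = inhibition above the batch mean plus 3 SD, and confirmed as a hit on visual image review, cut at about 43% in these data; inconclusive = passes the inhibition cutoff but fails visual image review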;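 note: 0% = TNF-stimulated DMSO wells and 100% = unstimulated control wells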
* hit, by the source's call; u = inconclusive; x = no result given. Hits are enriched below; roughly 22% of the tested compounds scored in any of these assays.

SMILES | CYP2C19 inh | CYP2C19 activ | cytoskel mod | CYP2C9 inhib | CYP2C9 act | E-sel TNF inh
O=C1C2C(c3ccccc3)C=CC(c3ccccc3)C2C(=O)N1C1CCCCC1 (stereo not drawn) | -18 | 1.2 | -8 | 80* | 0.2 | 1
O=C1CC(NCc2ccncc2)C(=O)N1c1ccc(Cl)cc1 (stereo not drawn) | 88* | 0.1 | -4 | 82* | 0.2 | x
c1ccc(-c2noc(CSc3nnnn3-c3ccccc3)n2)cc1 | 63* | 0.4 | 5 | 54* | 0.5 | -6
COc1ccc(C(=O)NCCSCc2ccc(C)cc2)cc1 | 55* | 0.4 | 5 | 53* | 0.5 | x
CCOC(=O)C1=C(C)N(C)C(=S)N(C)C1c1ccc(OC)cc1 (stereo not drawn) | x | x | x | x | x | -22
CC1=C(C#N)C(Nc2ccc(C)cn2)(C(F)(F)F)C(=O)N1 (stereo not drawn) | 89* | 0.1 | -15 | 42 | 0.6 | 0
COc1c2occc2c(OC)c2c(=O)cc(C(F)(F)C(F)(F)F)oc12 | 98* | 0 | 9 | 61* | 0.4 | 14
Nc1cccc(C(=O)Nc2ccc(N)cc2Cl)c1 | -8 | 1.1 | x | -57 | 1.6 | -21
Cc1nn(-c2ccc(Cl)c(Cl)c2Cl)c(=O)c2ccccc12 | 71* | 0.3 | -18 | 54* | 0.5 | 12
Cn1c(=O)n(C)c2cc([N+](=O)[O-])c(N3CCN(C(=O)c4cccc(Cl)c4)CC3)cc21 | x | x | x | x | x | -11
Cc1[nH]c2ccccc2c1C(c1ccccn1)N1CCC(C(N)=O)CC1 (stereo not drawn) | 51* | 0.5 | 11 | -6 | 1.1 | -9
COc1ccc(NC(=S)NCCc2ccc(Cl)cc2)c(OC)c1 | 86* | 0.1 | 4 | 22 | 0.8 | -1
Cc1c(N=Cc2nc3ccccc3[nH]2)c(=O)n(-c2ccccc2)n1C | 9 | 0.9 | x | 6 | 0.9 | x
CCCOc1ccc(Br)cc1/C=N/O | 34 | 0.7 | -30 | 26 | 0.7 | -14
Cc1cc(NS(=O)(=O)c2ccccc2)n(-c2ccccc2)n1 | 4 | 1 | -2 | 86* | 0.1 | -15
Cc1coc(C)c1C(=O)CC1(O)C(=O)N(Cc2ccccc2)c2ccccc21 (stereo not drawn) | 98* | 0 | x | 39 | 0.6 | 19
O=C(CCS(=O)(=O)c1cccs1)N1CCCC1 | -4 | 1 | 15 | 14 | 0.9 | x
O=S(=O)(NCCCCCNS(=O)(=O)c1ccccc1)c1ccccc1 | 4 | 1 | 3 | 16 | 0.8 | -3
CC(C)n1nnnc1SCC(=O)c1ccc2c(c1)OCCO2 | 63* | 0.4 | 0 | 4 | 1 | -13
OC1(c2cccc(F)c2)CCN(Cc2ccncc2)CC1 | 65* | 0.3 | 2 | 2 | 1 | 25
FC(F)(F)c1cnc(Sc2nnc(-c3cccs3)n2CC2CCCO2)c(Cl)c1 (stereo not drawn) | 89* | 0.1 | 11 | -7 | 1.1 | -3
COc1ccc(NC(=O)CCNS(=O)(=O)c2cccc3nsnc23)cc1OC | x | x | x | x | x | -5
CC(=O)Nc1cccc(N(C)S(C)(=O)=O)c1 | -13 | 1.1 | 3 | 20 | 0.8 | -38
COc1cc(NC2=CC(=O)CC(C)(C)C2)cc(OC)c1 | 0 | 1 | x | 20 | 0.8 | -14
CC1(C)CC(=O)c2cn3c(nc2C1)nc1ccccc13 | 5 | 1 | x | -7 | 1.1 | x
O=C(c1ccco1)N(CC1CCCO1)c1nc(-c2ccccc2)cs1 (stereo not drawn) | 87* | 0.1 | -4 | 85* | 0.2 | -14
O=C(NCCc1cccs1)C1CC(c2c(Cl)cccc2Cl)=NO1 (stereo not drawn) | 60* | 0.4 | -5 | -124 | 2.2* | -3
Cc1cc(OCCCCN2C(=O)NC(C)(C)C2=O)cc(C)c1Cl | 76* | 0.2 | 5 | -4 | 1 | 23

Screening results from PubChem BioAssay.
